Measured values published in PubChem BioAssay AID1159580 (chemical genetic matrix, 2015).
Among all 5,500 compounds or so, about 2,000 (36%) were called active. Not shown: some 18% with an inconclusive outcome. Rule as the data show it: active = normalized growth mostly below about 0.91 (no sharp cut-off); inconclusive = no clear call, values can overlap the other calls; inactive = mostly above about 0.92. Some of the results follow.

Assay: chemical genetic growth profiling, strain panel (AID 1159580);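 also: tested at 20 µM; growth read once vehicle control cultures reached saturation at 30 °C; 1 = growth at the plate median or of vehicle wells; lower values mean less growth of the strain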
Conditions: growth OD

Measured: normalized growth

CN(N=O)C(=O)N[C@@H]1[C@@H](O)[C@H](O)[C@@H](CO)O[C@@H]1O
inactive: S. cerevisiae deletion strains, locus YJL187C, strain SWE1 (second series), stronger effect = lower value 1.01 | S. cerevisiae deletion strains, locus YJR043C, strain POL32, stronger effect = lower value 1.01 | S. cerevisiae deletion strains, locus YJR066W, strain TOR1, stronger effect = lower value 0.99 | S. cerevisiae deletion strains, locus YKL009W, strain mrt4, stronger effect = lower value 1.05 | S. cerevisiae deletion strains, locus YKL068W, stronger effect = lower value 1 | S. cerevisiae deletion strains, locus YKL085W, strain MDH1 (second series), stronger effect = lower value 1.01 | S. cerevisiae deletion strains, locus YKL085W, strain MDH1, stronger effect = lower value 1.01 | S. cerevisiae deletion strains, locus YKL160W, strain elf1, stronger effect = lower value 1.02 | S. cerevisiae deletion strains, locus YKR001C, strain vps1, stronger effect = lower value 1 | S. cerevisiae deletion strains, locus YKR026C, strain gcn3, stronger effect = lower value 0.973 | S. cerevisiae deletion strains, locus YKR091W, strain srl3, stronger effect = lower value 0.988 | S. cerevisiae deletion strains, locus YLL001W, strain dnm1, stronger effect = lower value 0.987 | S. cerevisiae deletion strains, locus YLL026W, stronger effect = lower value 0.994 | S. cerevisiae deletion strains, locus YLL041C, strain sdh2, stronger effect = lower value 0.971 | S. cerevisiae deletion strains, locus YLR027C, strain aat2, stronger effect = lower value 1.01 | S. cerevisiae deletion strains, locus YLR039C, strain RIC1, stronger effect = lower value 1.03 | S. cerevisiae deletion strains, locus YLR058C, strain SHM2, stronger effect = lower value 1.01 | S. cerevisiae deletion strains, locus YLR102C, strain apc9, stronger effect = lower value 0.999 | S. cerevisiae deletion strains, locus YLR113W, strain HOG1, stronger effect = lower value 1.03 | S. cerevisiae deletion strains, locus YLR221C, strain rsa3, stronger effect = lower value 0.99 | S. cerevisiae deletion strains, locus YLR258W, strain gsy2, stronger effect = lower value 0.985 | S. cerevisiae deletion strains, locus YLR262C, strain YPT6 (second series), stronger effect = lower value 0.978 | S. cerevisiae deletion strains, locus YLR262C, strain YPT6, stronger effect = lower value 1.02 | S. cerevisiae deletion strains, locus YLR268W, strain sec22, stronger effect = lower value 0.999 | S. cerevisiae deletion strains, locus YLR320W, strain mms22, stronger effect = lower value 0.977 | S. cerevisiae deletion strains, locus YLR330W, strain CHS5, stronger effect = lower value 1.01 | S. cerevisiae deletion strains, locus YLR342W, strain FKS1 (second series), stronger effect = lower value 1.06 | S. cerevisiae deletion strains, locus YLR342W, strain FKS1, stronger effect = lower value 1.01 | S. cerevisiae deletion strains, locus YLR357W, strain rsc2, stronger effect = lower value 0.958 | S. cerevisiae deletion strains, locus YLR370C, strain arc18, stronger effect = lower value 0.999 | S. cerevisiae deletion strains, locus YLR371W, strain rom2, stronger effect = lower value 1.02 | S. cerevisiae deletion strains, locus YLR384C, strain iki3, stronger effect = lower value 0.986 | S. cerevisiae deletion strains, locus YLR418C, strain cdc73, stronger effect = lower value 0.994 | S. cerevisiae deletion strains, locus YML016C, strain PPZ1, stronger effect = lower value 1 | S. cerevisiae deletion strains, locus YML032C, strain rad52, stronger effect = lower value 1.02 | S. cerevisiae deletion strains, locus YML120C, strain ndi1, stronger effect = lower value 0.986 | S. cerevisiae deletion strains, locus YML124C, strain tub3, stronger effect = lower value 1 | S. cerevisiae deletion strains, locus YMR058W, strain fet3, stronger effect = lower value 1 | S. cerevisiae deletion strains, locus YMR078C, strain ctf18, stronger effect = lower value 1.01 | S. cerevisiae deletion strains, locus YMR125W, strain sto1, stronger effect = lower value 0.954 | S. cerevisiae deletion strains, locus YMR129W, stronger effect = lower value 1 | S. cerevisiae deletion strains, locus YMR205C, strain PFK2, stronger effect = lower value 0.98 | S. cerevisiae deletion strains, locus YMR223W, strain ubp8, stronger effect = lower value 1.04 | S. cerevisiae deletion strains, locus YMR231W, strain pep5, stronger effect = lower value 0.994 | S. cerevisiae deletion strains, locus YMR307W, strain GAS1, stronger effect = lower value 1.04 | S. cerevisiae deletion strains, locus YNL067W, strain RPL9B, stronger effect = lower value 1.03 | S. cerevisiae deletion strains, locus YNL071W, strain lat1, stronger effect = lower value 0.983 | S. cerevisiae deletion strains, locus YNL128W, strain TEP1, stronger effect = lower value 1.03 | S. cerevisiae deletion strains, locus YNL153C, strain GIM3, stronger effect = lower value 0.997 | S. cerevisiae deletion strains, locus YNL183C, strain NPR1, stronger effect = lower value 0.983 | S. cerevisiae deletion strains, locus YNL209W, strain ssb2, stronger effect = lower value 0.982 | S. cerevisiae deletion strains, locus YNL233W, strain BNI4, stronger effect = lower value 1.01 | S. cerevisiae deletion strains, locus YNL248C, strain rpa49, stronger effect = lower value 0.978 | S. cerevisiae deletion strains, locus YNL250W, strain rad50, stronger effect = lower value 1.03 | S. cerevisiae deletion strains, locus YNL271C, strain bni1, stronger effect = lower value 1 | S. cerevisiae deletion strains, locus YNL298W, strain CLA4, stronger effect = lower value 1.01 | S. cerevisiae deletion strains, locus YNL307C, strain MCK1, stronger effect = lower value 1.02 | S. cerevisiae deletion strains, locus YNL322C, strain KRE1 (second series), stronger effect = lower value 1.01 | S. cerevisiae deletion strains, locus YNR049C, strain mso1, stronger effect = lower value 0.983 | S. cerevisiae deletion strains, locus YNR052C, strain pop2, stronger effect = lower value 1.01 | S. cerevisiae deletion strains, locus YOL012C, strain htz1 0.87 | S. cerevisiae deletion strains, locus YOL147C, strain pex11, stronger effect = lower value 1.01 | S. cerevisiae deletion strains, locus YOR001W, strain rrp6, stronger effect = lower value 0.995 | S. cerevisiae deletion strains, locus YOR061W, strain CKA2, stronger effect = lower value 1.01 | S. cerevisiae deletion strains, locus YOR069W, strain VPS5, stronger effect = lower value 1.01 | S. cerevisiae deletion strains, locus YOR070C, strain gyp1, stronger effect = lower value 1.01 | S. cerevisiae deletion strains, locus YOR080W, strain dia2, stronger effect = lower value 0.996 | S. cerevisiae deletion strains, locus YOR083W, strain WHI5, stronger effect = lower value 0.986 | S. cerevisiae deletion strains, locus YOR106W, strain vam3, stronger effect = lower value 1.01 | S. cerevisiae deletion strains, locus YOR136W, strain idh2, stronger effect = lower value 1 | S. cerevisiae deletion strains, locus YOR144C, strain elg1, stronger effect = lower value 1.01 | S. cerevisiae deletion strains, locus YOR184W, strain ser1, stronger effect = lower value 1.01 | S. cerevisiae deletion strains, locus YOR231W, strain MKK1, stronger effect = lower value 1.02 | S. cerevisiae deletion strains, locus YOR265W, strain rbl2, stronger effect = lower value 1 | S. cerevisiae deletion strains, locus YOR270C, strain vph1, stronger effect = lower value 0.936 | S. cerevisiae deletion strains, locus YOR290C, strain snf2, stronger effect = lower value 1 | S. cerevisiae deletion strains, locus YOR316C, strain cot1, stronger effect = lower value 1 | S. cerevisiae deletion strains, locus YPL051W, strain arl3, stronger effect = lower value 1.02 | S. cerevisiae deletion strains, locus YPL078C, strain atp4, stronger effect = lower value 0.993 | S. cerevisiae deletion strains, locus YPL106C, strain sse1, stronger effect = lower value 1.02 | S. cerevisiae deletion strains, locus YPL240C, strain hsp82, stronger effect = lower value 0.983 | S. cerevisiae deletion strains, locus YPL256C, strain CLN2, stronger effect = lower value 1.06 | S. cerevisiae deletion strains, locus YPR119W, strain clb2, stronger effect = lower value 1 | S. cerevisiae deletion strains, locus YPR141C, strain kar3, stronger effect = lower value 0.996 | S. cerevisiae deletion strains, locus YPR163C, strain tif3, stronger effect = lower value 1 | S. cerevisiae deletion strains, locus YPR167C, strain met16, stronger effect = lower value 1.01 | S. cerevisiae deletion strains, strain wtn01, stronger effect = lower value 1 | S. cerevisiae strains, strain wild type, stronger effect = lower value 1.01
